For 38 compounds, growth inhibition call results are on record in the antibiotic and cytotoxicity screens of Wong et al. (2023).

Screen size: about 39,000 compounds; about 500 (1.3%) were called active. The sample as a whole holds a higher share of actives than the screen did.

The experiment deals with S. aureus RN4220. In words: growth inhibition call (relative growth <= 0.2). The note with it: 50 µM.
For the compound `CO[C@H](CN(C)C(=O)Nc1ccc(C(F)(F)F)cc1)[C@H](C)CN(Cc1ccccc1Cl)[C@@H](C)CO`, the growth inhibition call is “inactive”.

Consider `C[C@@H]1CN([C@H](C)CO)C(=O)c2cc(NC(=O)CCCN(C)C)ccc2O[C@H]1CN(C)C(=O)Nc1ccccc1`, for which the growth inhibition call is “inactive”.

For `CSc1nc(C)cc(NC(N)=O)n1`, the growth inhibition call was “inactive”.

As to `COc1cc(/C=C/c2cc(/C=C/c3ccc(O)c(OC)c3)n(Cc3ccc4c(c3)OCO4)c(=S)n2)ccc1O`, the growth inhibition call was “inactive”.

Consider `CO[C@H](CN(C)S(=O)(=O)c1ccc(Cl)cc1)[C@@H](C)CN([C@H](C)CO)S(=O)(=O)c1cccc(Cl)c1`, for which the growth inhibition call is “inactive”.

In the case of `C[C@H](CO)N1C[C@H](C)[C@@H](CN(C)C(=O)Nc2ccc(C(F)(F)F)cc2)OCCCC[C@H](C)Oc2ccc(NS(=O)(=O)c3cn(C)cn3)cc2C1=O`, the growth inhibition call is “active”.

For the compound `C[C@H]1CCCCO[C@@H](CN(C)C(=O)Nc2ccccc2)[C@@H](C)CN([C@@H](C)CO)C(=O)c2cc(NC(=O)c3ccccc3)ccc2O1`, the growth inhibition call was “inactive”.

For the compound `Nc1ccn([C@@H]2O[C@H](CO)[C@@H](O)C2(F)F)c(=O)n1`, the growth inhibition call was “inactive”.

For the compound `C[C@@H]1CN([C@@H](C)CO)C(=O)c2cc(NC(=O)NC3CCCCC3)ccc2O[C@H]1CN(C)Cc1ccc(C(=O)Nc2ccccc2N)cc1`, the growth inhibition call is “inactive”.

As to `COc1cc(N2CCC(N)CC2)ccc1Nc1ncc(Cl)c(-c2c[nH]c3ccccc23)n1`, the growth inhibition call is “active”.

As to `COc1ccc(S(=O)(=O)N(C)C[C@@H]2Oc3ccc(NC(=O)C4CC4)cc3CC(=O)N([C@@H](C)CO)C[C@H]2C)cc1`, the growth inhibition call was “inactive”.

Consider `CN(CC(=O)Nc1ccc(F)cc1F)S(=O)(=O)c1ccc2c(c1)c(=O)n(C)c(=O)n2C`, for which the growth inhibition call is “inactive”.

As to `CC(C)NC(=O)N(C)C[C@@H]1Oc2ccc(NC(=O)Nc3ccc4c(c3)OCO4)cc2CC(=O)N([C@@H](C)CO)C[C@H]1C`, the growth inhibition call was “inactive”.

Regarding `O=C(C[C@H]1CC[C@H]2[C@@H](COC[C@@H](O)CN2C(=O)Nc2ccc(Cl)c(Cl)c2)O1)NCc1ccc(Cl)c(Cl)c1`, the growth inhibition call is “inactive”.

In the case of `CCC(=O)N[C@H]1C=C[C@@H](CC(=O)OC)O[C@H]1CO`, the growth inhibition call is “inactive”.

Regarding `O=C(C[C@@H]1CC[C@@H]2[C@H](COC[C@@H](O)CN2C(=O)Nc2cccc(Cl)c2)O1)NCc1ccccc1F`, the growth inhibition call was “active”.

As to `COc1ccc2c3c(n(c2c1)C)[C@@H](CO)N(Cc1ccccc1)C[C@]13CCN(CC1)C(=O)c1ccccc1F`, the growth inhibition call is “inactive”.

Turning to `CC1CC2C(C(O)CC3(C)C2CCC3(O)C(=O)COC(=O)CCC(=O)[O-])C2(C)C=CC(=O)C=C12.[Na+]` (stereo not drawn), the growth inhibition call is “inactive”.

For the compound `C[C@@H]1CN([C@H](C)CO)C(=O)Cc2cc(NS(C)(=O)=O)ccc2O[C@H]1CN(C)S(=O)(=O)c1cn(C)cn1`, the growth inhibition call was “inactive”.

For `C[C@@H]1O[C@@H](O[C@H]2[C@@H](Oc3cc(O)c4c(c3)O[C@H](c3ccc(O)cc3)CC4=O)O[C@H](CO)[C@@H](O)[C@@H]2O)[C@H](O)[C@H](O)[C@H]1O`, the growth inhibition call was “inactive”.

Consider `O=C(O)c1ccc2cc(-c3ccc(O)c(C45CC6CC(CC(C6)C4)C5)c3)ccc2c1`, for which the growth inhibition call was “active”.

On to `CC(OC1OCCN(C(C)c2nc(=O)[nH][nH]2)C1c1ccc(F)cc1)c1cc(C(F)(F)F)cc(C(F)(F)F)c1` (stereo not drawn), for which the growth inhibition call was “inactive”.

In the case of `COc1ccc(S(=O)(=O)Nc2ccc3c(c2)CC(=O)N([C@@H](C)CO)C[C@@H](C)[C@@H](CN(C)S(=O)(=O)c2cn(C)cn2)O3)cc1`, the growth inhibition call was “inactive”.

In the case of `O=C(c1ccccc1F)N1CCNCC1`, the growth inhibition call was “inactive”.

Turning to `CN(C)C1C(O)=C(C(N)=O)C(=O)C2(O)C(O)=C3C(=O)c4c(O)ccc(Cl)c4C(C)(O)C3CC12.Cl` (stereo not drawn), the growth inhibition call is “inactive”.

Consider `C[C@H](CO)N1C[C@H](C)[C@H](CN(C)Cc2ccc(C(=O)O)cc2)OCc2ccccc2-c2c(n(C)c3ccccc23)C1=O`, for which the growth inhibition call is “active”.

Consider `O=C(C[C@@H]1CC[C@@H]2[C@H](COC[C@H](O)CN2C(=O)Nc2cccc(F)c2)O1)NCCCN1CCOCC1`, for which the growth inhibition call was “inactive”.

With `C[C@@H]1CCCCO[C@@H](CN(C)C(=O)Nc2ccc(F)cc2)[C@H](C)CN([C@H](C)CO)C(=O)c2cc(NS(=O)(=O)c3ccc(F)cc3)ccc2O1`, the growth inhibition call was “inactive”.

As for `CN1CCN(c2c(F)cc3c(=O)c(C(=O)O)cn4c3c2OCN4C)CC1`, the growth inhibition call was “active”.

Regarding `CO[C@H]1/C=C\O[C@@]2(C)Oc3c(C)c(O)c4c(c3C2=O)[C@]2(C=C(NC(=O)/C(C)=C\C=C/[C@@H](C)[C@@H](O)[C@@H](C)[C@@H](O)[C@@H](C)[C@@H](OC(C)=O)[C@@H]1C)C4=O)OCC(=O)O2`, the growth inhibition call is “active”.

Regarding `Brc1ccc2nc(N3CCCN(Cc4ccccc4)CC3)nc(NC3CCN(Cc4ccccc4)CC3)c2c1`, the growth inhibition call is “active”.

As for `COc1ccc2[nH]c(=O)[nH]c(=O)c2c1`, the growth inhibition call is “active”.

With `COCCOC(=O)N1C(=O)[C@@]2(c3cc(C#CCC(C(=O)OC)C(=O)OC)ccc31)[C@H](c1ccc(OCCO)cc1)N1[C@H](c3ccccc3)[C@H](c3ccccc3)OC(=O)[C@H]1[C@@H]2C(=O)N1CCCCCCC1`, the growth inhibition call is “inactive”.

As for `C[C@H]1CN([C@@H](C)CO)C(=O)Cc2cc(NC(=O)CCC(F)(F)F)ccc2O[C@H]1CN(C)S(=O)(=O)c1cn(C)cn1`, the growth inhibition call is “inactive”.

For the compound `CCOC(=O)c1ccc(N2NC(=O)/C(=C/c3ccc([N+](=O)[O-])o3)C2=O)cc1`, the growth inhibition call is “inactive”.

For `CC1(C)C(=O)NCCN1C(=O)Cc1ccccc1`, the growth inhibition call was “inactive”.

As for `Cc1nn(C)cc1NC(=O)C[C@H]1CC[C@@H]2[C@H](COc3ccc(NC(=O)C4CCOCC4)cc3C(=O)N2C)O1`, the growth inhibition call is “inactive”.

Take `Cc1noc(C)c1NC(=O)Nc1cccc2c1O[C@@H](CN(C)C(=O)Nc1ccc(C(F)(F)F)cc1)[C@@H](C)CN([C@H](C)CO)C2=O`: the growth inhibition call is “inactive”.
